Compound activity (PubChem)
Sampled rows, rich in hits. Any-hit rate of the full collection: about 2.8%.
Pol kappa inh-1: qHTS for Inhibitors of Polymerase Kappa; Potency, µM (top dose mostly 107 µM), for inactives: at the highest dose activity, negative = inhibition, usual class: inhibitors; purified Pol kappa, fluorescent DNA synthesis assay, 10 min; AID 588579, 2011; 400,000 tested, 0.53% active; DNA polymerase kappa (Homo sapiens), Q9UBT6; also: potency is read from the fitted curve at half-maximal effect; % is scaled to controls: 0 for no effect and ±100 for the full control effect
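Kinetic fluorescence readout at 0 and 10 min followed reaction start with substrate at 50 nM final. Beforehand, enzyme (10 nM Pol kappa) stood 15 min with compound at room temperature; buffer-only wells were negative controls.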
PI5P4Ka inh: qHTS for Inhibitors of phosphatidylinositol 5-phosphate 4-kinase (PI5P4K); Phosphatidylinositol 5-phosphate 4-kinase type-2 alpha (Homo sapiens), P48426; AID 652105, 2013; PI5P4Kalpha enzyme, ADP-Glo luminescence, 60 min; hits give low values; max response, %; 330,000 tested, 1.2% active; active = max response of -50% or lower; inconclusive = between -30% and -50%; inactive = -30% or higher; also: value at the top dose of about 77 µM; % is scaled to controls: 0 for no effect and ±100 for the full control effect
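Enzyme plus substrate dispensed, test compounds pinned in, then ATP (5 microM final) added. After 60 min at RT, ADP-Glo reagent 1 for 45 min and reagent 2 for 30 min preceded luminescence imaging.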
WRN inhibitor: qHTS for Inhibitors of WRN Helicase; Potency, µM (highest dose often 114 µM), inactives show at the highest dose activity change, negative = inhibition, usual class: inhibitors; WRN helicase unwinding, fluorescent forked duplex, kinetic; 360,000 tested, 0.46% active; AID 651768, 2012; also: potency is read from the fitted curve at half-maximal effect; % is scaled to controls: 0 for no effect and ±100 for the full control effect; nearly all actives have a fitted effect of over 55% in size
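Enzyme (20 nM final) and test compound sit together 15 min at room temperature before substrate addition. Substrate is a single-forked duplex oligonucleotide (100 nM) labelled with fluorophore and quencher, with 2 mM ATP; helicase unwinding raises red fluorescence, read kinetically.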
Pol eta inh-1: qHTS for Inhibitors of Polymerase Eta. DNA polymerase eta (Homo sapiens), Q9Y253. recombinant Pol eta, fluorescent DNA replication assay. Potency, µM (top dose mostly 114 µM), inactives show at the top dose activity change, negative = inhibition, usual class: inhibitors. 390,000 tested, 1.2% active. AID 588591, 2011; also: potency is read from the fitted curve at half-maximal effect; % is scaled to controls: 0 for no effect and ±100 for the full control effect
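Fluorescent replication assay: 50 nM final substrate added after a 15 min room-temperature compound preincubation with 10 nM enzyme. Signal taken at 0 min and again at 10 min.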
Pol iota inh: qHTS for Inhibitors of Polymerase Iota; AID 588590, 2011; 390,000 tested, 1% active; DNA polymerase iota (Homo sapiens), Q9UNA4; Pol iota fluorescent replication assay, 10 min; Potency, µM (titrated, usually from 115 µM), inactives show top-dose activity, negative = inhibition, actives largely listed as inhibitors; also: potency is read from the fitted curve at half-maximal effect
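Fluorescent replication assay read twice, at 0 min and 10 min after adding 50 nM (final) substrate. Enzyme (10 nM) and compounds were first incubated 15 min at room temperature; enzyme-free buffer wells were negative controls.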
Pol beta inh-1: qHTS Assay for Inhibitors of DNA Polymerase Beta; 340,000 tested, 1.3% active; AID 485314, 2010; Pol beta primer extension/strand displacement, fluorescence kinetic; P06746; Potency, µM (highest dose often 114 µM), without a hit: at the highest dose activity change, negative = inhibition, actives largely listed as inhibitors; also: potency is read from the fitted curve at half-maximal effect; % is scaled to controls: 0 for no effect and ±100 for the full control effect
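Homogeneous kinetic assay of primer extension and strand displacement by 10 nM Pol beta, preincubated 15 min at room temperature with compound before 50 nM substrate (final) was added. Read at 0 and 10 min; four-parameter Hill fit.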
Pol beta inh-2: Inhibitors of DNA Polymerase Beta: Hit validation. AID 540280, 2011. 250 tested, 87% active. Potency, µM, hits mostly inhibitors. shares compounds with Pol beta inh-1. Pol beta primer extension/strand displacement, fluorescence kinetic; calls by dose curve; also: potency is read from the fitted curve at half-maximal effect
Klenow inh: Inhibitors of DNA Polymerase Beta: Hit Validation in Klenow Fragment Assay; 250 tested, under 10 active; Klenow exo- polymerase counter-screen, fluorescent DNA substrate; activity change, negative = inhibition, % at 57.1 µM; AID 540300, 2011; shares compounds with Pol beta inh-1
HIV RT inh: Inhibitors of DNA Polymerase Beta: Hit Validation in HIV-RT Assay; shares compounds with Pol beta inh-1; HIV-1 RT polymerase activity, counter-screen; activity % (negative = inhibition, positive = activation), % at 57.1 µM; 250 tested, under 10 active; AID 540301, 2011
POLB inh gel: Inhibitors of DNA Polymerase Beta: Hit Validation in Radiolabeled Extension Assay; AID 540325, 2011; 110 tested, 91% active; shares compounds with Pol beta inh-1; inhibition, % at 10 µM; radiolabeled primer extension gel assay, phosphorimager;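 active = inhibition at 10 µM of 30% or more; inconclusive = no clear call, values can overlap the other calls; inactive = inhibition at 10 µM under 30%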
PGK validate: qHTS for inhibitors of Phosphogylcerate Kinase: Hit Validation Screen; shares compounds with Pol kappa inh-1; TbPGK coupled GAPDH assay, Kinase-Glo luminescence; Potency, µM (doses to about 57.5 µM), for the others: top-dose activity change, negative = inhibition, hits mostly inhibitors; 500 tested, 79% active; also: potency is read from the fitted curve at half-maximal effect; % is scaled to controls: 0 for no effect and ±100 for the full control effect; nearly all actives have a fitted effect of over 65% in size
Pol iota confirm: qHTS for Inhibitors of Polymerase Iota: Confirmatory Assay for Cherry-picked Compounds; shares compounds with Pol kappa inh-1; Pol iota primer extension, TAMRA/BHQ fluorescence; Potency, µM, actives largely listed as inhibitors; 1,500 tested, 77% active; AID 720496, 2013; also: potency is read from the fitted curve at half-maximal effect
Pol kappa inh-2: qHTS for Inhibitors of Polymerase Kappa: Confirmatory Assay for Cherry-picked Compounds | shares compounds with Pol eta inh-1 | purified Pol-kappa, fluorescent strand-displacement substrate | Potency, µM, usual class: inhibitors | 920 tested, 76% active | AID 720501, 2013; also: potency is read from the fitted curve at half-maximal effect
Pol eta inh-2: qHTS for Inhibitors of Polymerase Eta: Confirmatory Assay for Cherry-picked Compounds; shares compounds with Pol eta inh-1; Pol eta primer extension, TAMRA/BHQ fluorescence, 10 min; Potency, µM, usual class: inhibitors; 2,600 tested, 64% active; also: potency is read from the fitted curve at half-maximal effect
* marks the source's active call; other numbers are inactive results; u = inconclusive; x = no result given; [ ] = dose if it differs, or a comment. Unless noted, calls follow the shape of the dose curve; as a rule, active = well fitted curve in the direction sought with a large enough effect; inconclusive = small, poorly fitted or top-dose-only effect, or another doubt; inactive = no such curve, though single readings can be large; an effect the other way counts as inactive or inconclusive.

SMILES	Pol kappa inh-1	PI5P4Ka inh	WRN inhibitor	Pol eta inh-1	Pol iota inh	Pol beta inh-1	Pol beta inh-2	Klenow inh	HIV RT inh	Pol iota confirm	others
O=C(Nc1ccc2c(c1)C(=O)NC2=O)c1ccccc1	10.3%	2.1	3.1%	-1.8%	5.9%	23.4%	x	x	x	x
O=C(Nc1cccc([N+](=O)[O-])c1)c1cc2ccccc2cc1O	-27.5%	-19.4	-22.3%	u	44.7µM*	17.8µM*	28.2*	-7.8	27.0	x	POLB inh gel=97.7*
CCCN1C(=O)C(NC(C)=O)c2ccccc21 (stereo unspecified)	-16.9%	x	2.9%	-6.4%	14.4%	-24.8%	x	x	x	x
CCc1ccc(S(=O)(=O)c2nnn3c2nc(N2CCOCC2)c2sccc23)cc1	-2.1%	x	x	-16.8%	20.8%	-9.2%	x	x	x	x
Cc1nc2cnc(Oc3ccccc3)nc2n(C)c1=O	6.0%[60.1 µM]	x	x	x	x	x	x	x	x	x
O=C(Nc1cccc(-c2cn3ccccc3n2)c1)c1cc2ccccc2oc1=O	-17.5%	x	u	u	u	3.98µM*	5.62*	28.3	47.5	u
CSc1ccc(CCNC(=O)c2ccc(CS(=O)(=O)c3ccc(Br)cc3)o2)cc1	-16.4%[60.1 µM]	x	x	-14.1%	-0.4%	-3.7%	x	x	x	x
COc1ccc(S(=O)(=O)N(C)C[C@@H]2OCCCC[C@H](C)Oc3ccc(NC(=O)Nc4ccc(C(F)(F)F)cc4)cc3C(=O)N([C@H](C)CO)C[C@H]2C)cc1	x	-3.9	0.6%	-6.1%	x	x	x	x	x	x
O=C(C1=C(O)C(=O)N(Cc2ccco2)C1c1cccnc1)c1cc2ccccc2o1 (stereo unspecified)	-23.1%	-19.4	-31.5%	u	u	6.5%	x	x	x	x
CCc1nc2ccc(C(=O)NCc3ccccc3OC)cn2c1N(CC)CCOC	x	-0.7	10.8%[57.1 µM]	x	x	x	x	x	x	x
Cc1ccc(/C=C/C(=O)N2CCc3ccccc32)o1	u	-74.6*	u	8.91µM*	35.5µM*	12.6µM*	17.8*	-3.2	19.9	67*	Pol eta inh-2=67.5*
CCCCCCc1cc2cc(-c3nnc(-c4ccccc4OC)o3)c(=O)oc2cc1O	20µM*	-87.7*	44.7µM*	8.91µM*	u	14.1µM*	7.08*	-20.8	9.3	x	PGK validate=10.3µM*
Cc1cc(C)n2c(SC/C(O)=C(\C#N)c3nc4ccccc4[nH]3)nnc2n1	44.7µM*	-81.0*	u	3.16µM*	11.2µM*	17.8µM*	35.5*	5.1	-3.7	x	POLB inh gel=100.0*;Pol eta inh-2=75.7*
C=CCn1c(SCC(=O)Nc2ccc(-c3nc4ccc(C)cc4s3)cc2)nnc1-c1ccccc1	-33.1%	-17.9	u	u	56.2µM*	6.31µM*	20*	-0.6	53.3	67*	POLB inh gel=59.7*;Pol eta inh-2=u
O=C(NCCCN1CCOCC1)c1cc(Cl)ccc1OCc1ccccc1	-2.8%	1.6	-32.3%	-12.2%	23.9%	-0.2%	x	x	x	x
COC(=O)c1ccccc1NC(=O)c1ccc2nccnc2c1	u	u	-28.0%	31.6µM*	u	3.16µM*	35.5*	-27.1	39.0	x	Pol eta inh-2=u
O=C(/C=C/c1ccccc1Cl)Nc1ccc2c(c1)C(=O)NC2=O	u	-25.7	u	u	u	8.91µM*	14.1*	-2.9	23.5	u
Cc1ccc(/C=C2\SC(=S)N(C3CCS(=O)(=O)C3)C2=O)cc1 (stereo unspecified)	-10.5%	1.3	2.2%	7.0%	44.5%	31.2%	x	x	x	x
COc1cc(/C=C(/C#N)c2nc3ccccc3[nH]2)ccc1Oc1ncccc1[N+](=O)[O-]	-41.2%	x	u	u	u	12.6µM*	12.6*	-6.6	10.0	u
O=C(Nc1nc(-c2cc3ccccc3oc2=O)cs1)c1ccco1	-8.7%	-5.0	-15.6%	u	-12.0%	8.91µM*	20*	-20.2	42.9	u	POLB inh gel=40.9*
O=C(COC(=O)CCc1nc2ccccc2c(=O)[nH]1)Nc1ccccc1	-12.7%	-4.2	u	-6.3%	-12.7%	x	x	x	x	x
O=C1NC(=O)C(=Cc2ccc(Cl)c(Cl)c2)S1	-4.6%	-26.0	-1.4%	-18.0%	33.2%	x	x	x	x	x
CCCSc1nnc(NC(=O)c2sc3nc(-c4cccs4)ccc3c2N)s1	-16.8%	x	u	79.4µM*	u	17.8µM*	12.6*	-6.5	4.4	u	Pol kappa inh-2=18.9*;Pol eta inh-2=60.1*
CCOC(=O)c1cc(-c2ccc(N3CCOCC3)cc2)nn1-c1ccccc1C(=O)O	-15.8%	u	u	u	u	12.6µM*	20*	10.3	21.1	u
